In PubChem BioAssay (EPA / NIEHS):
Records with an inconclusive call do not appear. Active and inactive are the calls of the source. Rule for the calls: active = hit-call score of the fitted dose curve at least 0.9, where 1 is the maximum; inconclusive = response in the unintended direction; inactive = score below 0.9.

What was measured:
NCBI gene 24521 = assay: NVS_IC_rKATPCh: NovaScreen (NVS) Ion Channel Assay for rat Potassium Channel, ATP-Sensitive (KATPCh) (AID 2283319)
Procedure, shortened: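 Primary duplicate screen at 25 uM, then singleton concentration series to 50 uM maximum, in a rat cortex membrane radioligand displacement assay. Binding measured by filtration and scintillation 2 h post-dose; DMSO baseline.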

[1] = target: human Constitutive Androstane Receptor (CAR), NR1I3 (gene 9970) (UniProt Q14994); assay: NVS_NR_hCAR_Agonist: NovaScreen (NVS) Nuclear Receptor Binding Assay for human Constitutive Androstane Receptor Agonism (CAR) (AID 2283328)
Chain of human Constitutive Androstane Receptor (CAR), NR1I3 (gene 9970) (Q14994 whole entry, looked up): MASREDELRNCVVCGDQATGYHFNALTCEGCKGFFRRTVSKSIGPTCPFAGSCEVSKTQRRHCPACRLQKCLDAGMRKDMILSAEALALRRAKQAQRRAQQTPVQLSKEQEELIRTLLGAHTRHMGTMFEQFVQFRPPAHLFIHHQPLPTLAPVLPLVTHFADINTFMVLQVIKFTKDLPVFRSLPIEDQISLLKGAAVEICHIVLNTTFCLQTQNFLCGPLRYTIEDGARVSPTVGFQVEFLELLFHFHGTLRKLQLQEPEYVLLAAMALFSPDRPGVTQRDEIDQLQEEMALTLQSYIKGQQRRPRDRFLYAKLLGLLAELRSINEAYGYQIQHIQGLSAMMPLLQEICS
Procedure, shortened: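 Actives from a 25 uM duplicate screen were retested in singleton concentration series to 50 uM max. Biochemical TR-FRET assay on extracted CAR protein measured 1 h post-dose, with signal increase over DMSO control.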

[2] = target: Sodium channel protein type 1 subunit alpha (Rattus norvegicus) (UniProt P04774); assay: NVS_IC_rNaCh_site2: NovaScreen (NVS) Ion Channel Assay for rat Sodium Channel, Site 2 (NaCh) (AID 2283322);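 note: hit means loss of radioligand binding signal relative to DMSO so AC50 marks displacement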
Procedure, shortened: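 Initial duplicate single-point testing at 25 uM, followed by concentration-response runs for actives. Binding of radioligand to rat forebrain membranes quantified after 1 h via filter-based radiodetection.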

[3] = target: rat Gamma-Aminobutyric Acid Type B Receptor (GABBR), Gabbr1 (gene 81657) (UniProt Q9Z0U4); assay: NVS_GPCR_rGABBR: NovaScreen (NVS) G Protein-Coupled Receptor Assay for rat Gamma-Aminobutyric Acid Type B Receptor (GABBR) (AID 2283301)
Chain of rat Gamma-Aminobutyric Acid Type B Receptor (GABBR), Gabbr1 (gene 81657) (Q9Z0U4 whole entry, looked up): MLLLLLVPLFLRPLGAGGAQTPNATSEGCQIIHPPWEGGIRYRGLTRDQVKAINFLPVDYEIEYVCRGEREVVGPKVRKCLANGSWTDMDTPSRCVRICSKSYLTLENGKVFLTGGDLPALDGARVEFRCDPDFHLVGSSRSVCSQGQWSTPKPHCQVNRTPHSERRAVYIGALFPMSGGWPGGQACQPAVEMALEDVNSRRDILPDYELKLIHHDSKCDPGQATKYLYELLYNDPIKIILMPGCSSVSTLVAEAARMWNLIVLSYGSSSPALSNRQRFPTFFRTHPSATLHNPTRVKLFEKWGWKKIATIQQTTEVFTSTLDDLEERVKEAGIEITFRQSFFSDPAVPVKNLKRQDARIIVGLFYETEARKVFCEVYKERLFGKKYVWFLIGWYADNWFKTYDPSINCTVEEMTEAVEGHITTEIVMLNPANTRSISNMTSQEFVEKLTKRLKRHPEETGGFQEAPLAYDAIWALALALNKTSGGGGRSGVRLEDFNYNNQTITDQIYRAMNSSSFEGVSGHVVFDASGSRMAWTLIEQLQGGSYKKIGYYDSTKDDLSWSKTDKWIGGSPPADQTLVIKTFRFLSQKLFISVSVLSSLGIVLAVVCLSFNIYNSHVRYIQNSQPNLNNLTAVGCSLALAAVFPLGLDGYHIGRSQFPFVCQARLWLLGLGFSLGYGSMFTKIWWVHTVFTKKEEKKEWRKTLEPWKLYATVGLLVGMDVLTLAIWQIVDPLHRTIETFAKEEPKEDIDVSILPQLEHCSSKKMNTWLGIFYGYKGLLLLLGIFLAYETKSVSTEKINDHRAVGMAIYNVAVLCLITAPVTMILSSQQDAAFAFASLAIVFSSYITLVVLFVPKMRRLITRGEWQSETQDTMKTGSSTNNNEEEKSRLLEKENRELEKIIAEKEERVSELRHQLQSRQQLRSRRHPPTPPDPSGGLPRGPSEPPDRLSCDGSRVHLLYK
Procedure, shortened: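 Rat cortical membrane preparation, competitive radioligand binding for 1 h with filtration and scintillation readout. Actives from duplicate single-point 25 uM screening proceeded to concentration series with 50 uM top concentration.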

[4] = NVS_IC_rCaDHPRCh_L: NovaScreen (NVS) Ion Channel Assay for rat Calcium Channel, Type L, Dihydropyridine Site (CaDHPRCh_L) (AID 2283320)
Procedure, shortened: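 Rat cortex membrane preparation; dihydropyridine-site radioligand displacement read 1 h post-dose by filtration and scintillation. Primary single-point screen 25 uM in duplicate, then concentration series to 50 uM maximum; DMSO as negative control.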

[5] = target: rat Vasopressin 1 Receptor (V1), Avpr1a (gene 25107) (UniProt P30560); assay: NVS_GPCR_rV1: NovaScreen (NVS) G Protein-Coupled Receptor Assay for rat Vasopressin 1 Receptor (V1) (AID 2283316)
Chain of rat Vasopressin 1 Receptor (V1), Avpr1a (gene 25107) (P30560 whole entry, looked up): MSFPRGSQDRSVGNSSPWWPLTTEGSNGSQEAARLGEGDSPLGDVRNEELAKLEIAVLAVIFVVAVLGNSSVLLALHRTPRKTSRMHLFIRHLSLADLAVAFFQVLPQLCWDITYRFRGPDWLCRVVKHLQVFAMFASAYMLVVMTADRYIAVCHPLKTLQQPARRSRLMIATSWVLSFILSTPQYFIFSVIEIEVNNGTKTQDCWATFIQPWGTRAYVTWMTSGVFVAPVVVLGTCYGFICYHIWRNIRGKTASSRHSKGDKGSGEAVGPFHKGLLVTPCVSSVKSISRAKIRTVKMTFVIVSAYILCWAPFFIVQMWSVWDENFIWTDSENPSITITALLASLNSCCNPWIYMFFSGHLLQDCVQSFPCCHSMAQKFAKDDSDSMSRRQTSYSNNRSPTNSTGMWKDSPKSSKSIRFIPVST
Procedure, shortened: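 Concentration-response up to 50 uM for chemicals passing a threshold such as 30% inhibition in an initial duplicate 25 uM screen. Displacement of radioligand from rat liver membranes measured after 1.5 h by filtration and scintillation.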

[6] = target: bovine Gamma-Aminobutyric Acid Type A Receptor BDZ, alpha 5 site (GABARa5), GABRA5 (gene 523515) (UniProt Q08E50); assay: NVS_LGIC_bGABARa5: NovaScreen (NVS) Ligand-Gated Ion Channel Assay for bovine Gamma-Aminobutyric Acid Type A Receptor BDZ, alpha 5 site (GABARa5) (AID 2283323)
Chain of bovine Gamma-Aminobutyric Acid Type A Receptor BDZ, alpha 5 site (GABARa5), GABRA5 (gene 523515) (Q08E50 whole entry, looked up): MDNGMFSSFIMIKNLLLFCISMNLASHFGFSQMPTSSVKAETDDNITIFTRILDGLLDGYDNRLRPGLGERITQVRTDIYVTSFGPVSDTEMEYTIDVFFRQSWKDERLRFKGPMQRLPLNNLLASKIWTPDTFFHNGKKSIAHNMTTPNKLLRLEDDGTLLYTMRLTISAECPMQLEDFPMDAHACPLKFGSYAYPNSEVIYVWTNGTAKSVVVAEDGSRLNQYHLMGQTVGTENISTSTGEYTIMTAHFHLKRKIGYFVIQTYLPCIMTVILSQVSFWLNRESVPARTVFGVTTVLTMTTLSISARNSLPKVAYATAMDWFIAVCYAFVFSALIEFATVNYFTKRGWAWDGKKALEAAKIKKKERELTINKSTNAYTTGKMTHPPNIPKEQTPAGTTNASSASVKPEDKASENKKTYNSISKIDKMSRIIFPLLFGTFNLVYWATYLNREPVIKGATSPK
Procedure, shortened: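 Tested first in duplicate at a single 25 uM, with hits re-run in concentration series to a 50 uM maximum. Bovine hippocampal membranes; specific radioligand displacement measured by filter scintillation counting 1 hr post-dose.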

[7] = target: rat Opioid Receptor, Non-selective Sodium (Na+) Binding, Oprm1 (gene 25601) (UniProt P33535); assay: NVS_GPCR_rOpiate_NonSelectiveNa: NovaScreen (NVS) G Protein-Coupled Receptor Assay for rat Opioid Receptor, Non-selective Sodium (Na+) Binding (AID 2283311)
Chain of rat Opioid Receptor, Non-selective Sodium (Na+) Binding, Oprm1 (gene 25601) (P33535 whole entry, looked up): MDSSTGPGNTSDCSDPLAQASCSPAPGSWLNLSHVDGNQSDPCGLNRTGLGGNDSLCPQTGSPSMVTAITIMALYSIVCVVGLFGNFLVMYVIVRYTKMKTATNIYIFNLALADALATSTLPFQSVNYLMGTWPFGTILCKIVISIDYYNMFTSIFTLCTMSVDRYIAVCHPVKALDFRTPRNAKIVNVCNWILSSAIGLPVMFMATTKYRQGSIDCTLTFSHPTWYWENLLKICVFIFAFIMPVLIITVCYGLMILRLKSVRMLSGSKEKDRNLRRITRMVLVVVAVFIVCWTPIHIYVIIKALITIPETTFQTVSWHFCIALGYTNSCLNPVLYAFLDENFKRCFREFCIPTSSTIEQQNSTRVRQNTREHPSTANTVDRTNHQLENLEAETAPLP
Procedure, shortened: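 Filtration radioligand binding on rat forebrain membrane preparations, read 1.5 h after dosing. Single-concentration 25 µM primary screen in duplicate, followed by singleton concentration series to 50 µM max for actives; DMSO baseline.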

[8] = target: rat Somatostatin Receptor (SST), Sstr1 (gene 25033) (UniProt P28646); assay: NVS_GPCR_rSST: NovaScreen (NVS) G Protein-Coupled Receptor Assay for rat Somatostatin Receptor (SST) (AID 2283314)
Chain of rat Somatostatin Receptor (SST), Sstr1 (gene 25033) (P28646 whole entry, looked up): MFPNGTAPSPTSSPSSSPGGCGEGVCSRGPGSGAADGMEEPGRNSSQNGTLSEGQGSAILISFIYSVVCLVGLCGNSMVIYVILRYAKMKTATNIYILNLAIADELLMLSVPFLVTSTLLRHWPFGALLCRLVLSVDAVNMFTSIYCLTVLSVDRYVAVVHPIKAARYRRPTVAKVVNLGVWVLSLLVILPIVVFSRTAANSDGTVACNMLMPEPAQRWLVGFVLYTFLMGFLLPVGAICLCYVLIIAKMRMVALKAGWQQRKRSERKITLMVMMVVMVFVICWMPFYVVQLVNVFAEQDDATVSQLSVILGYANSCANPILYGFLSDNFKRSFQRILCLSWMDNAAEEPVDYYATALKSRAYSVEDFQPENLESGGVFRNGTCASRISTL
Procedure, shortened: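 Single-concentration duplicate screen (25 uM), then concentration-response up to 50 uM for chemicals passing a threshold such as 30% inhibition. Membranes came from rat forebrain. Binding was measured 1 h post-dose by filter radiodetection and scintillation, relative to DMSO.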

[9] = target: rat Glutamate, AMPA Site (AMPA), Gria1 (gene 50592) (UniProt P19490); assay: NVS_LGIC_rAMPA: NovaScreen (NVS) Ligand-Gated Ion Channel Assay for rat Glutamate, AMPA Site (AMPA) (AID 2283324)
Chain of rat Glutamate, AMPA Site (AMPA), Gria1 (gene 50592) (P19490 whole entry, looked up): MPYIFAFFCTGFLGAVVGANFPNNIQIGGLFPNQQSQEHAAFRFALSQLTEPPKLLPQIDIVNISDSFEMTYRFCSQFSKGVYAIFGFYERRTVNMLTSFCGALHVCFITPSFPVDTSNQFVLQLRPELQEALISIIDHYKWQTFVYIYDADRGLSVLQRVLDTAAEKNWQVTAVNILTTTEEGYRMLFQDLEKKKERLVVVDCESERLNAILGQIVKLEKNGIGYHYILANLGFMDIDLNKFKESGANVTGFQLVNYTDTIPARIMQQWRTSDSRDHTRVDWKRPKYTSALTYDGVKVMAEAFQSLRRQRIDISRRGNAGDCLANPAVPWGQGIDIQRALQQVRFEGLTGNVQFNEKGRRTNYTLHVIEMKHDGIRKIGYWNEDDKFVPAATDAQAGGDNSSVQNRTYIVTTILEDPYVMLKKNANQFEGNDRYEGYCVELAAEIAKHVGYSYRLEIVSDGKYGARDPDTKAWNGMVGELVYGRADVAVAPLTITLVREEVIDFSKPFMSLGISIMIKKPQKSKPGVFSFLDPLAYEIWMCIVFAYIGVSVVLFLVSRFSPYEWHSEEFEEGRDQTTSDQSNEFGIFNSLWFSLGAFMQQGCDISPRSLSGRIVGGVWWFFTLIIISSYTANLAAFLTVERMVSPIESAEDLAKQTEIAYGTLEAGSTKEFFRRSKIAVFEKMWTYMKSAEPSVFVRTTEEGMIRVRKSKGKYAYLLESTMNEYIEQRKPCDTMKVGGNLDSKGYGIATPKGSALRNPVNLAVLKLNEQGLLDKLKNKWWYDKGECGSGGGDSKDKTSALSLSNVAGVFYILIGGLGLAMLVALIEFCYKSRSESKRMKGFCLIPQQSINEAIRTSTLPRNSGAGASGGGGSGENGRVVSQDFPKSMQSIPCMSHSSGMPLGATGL
Procedure, shortened: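 Screening at 25 uM in duplicate preceded concentration series reaching 50 uM for qualifying compounds. Radioligand displacement on rat forebrain membranes, 1 h, filter-based scintillation readout; reduced binding relative to DMSO.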

[10] = target: rat Gamma-Aminobutyric Acid Type A Receptor, Non-Selective (GABAR-NonSelective), Gabra1 (gene 29705) (UniProt P62813); assay: NVS_LGIC_rGABAR_NonSelective: NovaScreen (NVS) Ligand-Gated Ion Channel Assay for rat Gamma-Aminobutyric Acid Type A Receptor, Non-Selective (GABAR-NonSelective) (AID 2283326)
Chain of rat Gamma-Aminobutyric Acid Type A Receptor, Non-Selective (GABAR-NonSelective), Gabra1 (gene 29705) (P62813 whole entry, looked up): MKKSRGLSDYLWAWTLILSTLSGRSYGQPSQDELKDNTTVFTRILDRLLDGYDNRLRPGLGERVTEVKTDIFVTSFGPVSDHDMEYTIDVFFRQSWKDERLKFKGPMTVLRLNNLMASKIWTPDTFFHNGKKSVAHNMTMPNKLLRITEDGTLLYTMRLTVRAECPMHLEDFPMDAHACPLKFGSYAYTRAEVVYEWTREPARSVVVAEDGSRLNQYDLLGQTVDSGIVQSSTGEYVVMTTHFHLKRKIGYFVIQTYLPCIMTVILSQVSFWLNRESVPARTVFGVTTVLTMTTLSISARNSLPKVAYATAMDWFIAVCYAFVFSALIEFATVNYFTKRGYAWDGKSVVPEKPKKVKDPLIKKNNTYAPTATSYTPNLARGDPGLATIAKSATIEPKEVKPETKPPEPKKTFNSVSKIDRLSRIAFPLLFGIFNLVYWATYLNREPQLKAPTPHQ
Procedure, shortened: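 Compounds were first screened in duplicate at 25 uM, with actives run as singleton concentration series (max 50 uM). Binding of a radioligand to rat whole-brain GABA-A preparation was measured by filtration and scintillation counting after 1 h, DMSO baseline.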

[11] = target: rat Opioid Receptor, Non-selective Binding, Oprm1 (gene 25601) (UniProt P33535); assay: NVS_GPCR_rOpiate_NonSelective: NovaScreen (NVS) G Protein-Coupled Receptor Assay for rat Opioid Receptor, Non-selective Binding (AID 2283318)
Chain of rat Opioid Receptor, Non-selective Binding, Oprm1 (gene 25601) (P33535 whole entry, looked up): as the sequence (P33535 whole entry, looked up) above
Procedure, shortened: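 Filter-based radioligand displacement using rat forebrain membrane preparations, measured 1.5 h post-dosing. Single-concentration duplicate screen at 25 uM, follow-up in concentration series; activity taken as signal loss relative to DMSO.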

In the case of `CCCc1cc(=O)[nH]c(=S)[nH]1`, the outcome (NCBI gene 24521) is reported as “inactive”.
With `CCCCCCCCCCCCCO` the outcome [1] was “inactive”.
For `Cc1c(C(=O)O)c(O)cc2c1C(=O)c1c(O)c([C@@H]3O[C@H](CO)[C@@H](O)[C@H](O)[C@H]3O)c(O)c(O)c1C2=O`, the outcome [2] was “inactive”.
For `COc1ccc2c(c1)c(CC(=O)O)c(C)n2C(=O)c1ccc(Cl)cc1`, the outcome [3] was “inactive”.
In the case of `COc1cc(-c2nc(NC(=O)c3cc4cc(C)cc(C)c4n3CC(=O)O)sc2CCC2CCCCC2)c(OC)cc1Cl`, the AC50 [4] is reported as 6.08 µM (active) and the AC50 [2] is reported as 9.13 µM (active).
With `Cc1cccc(Nc2cc(Cl)nc(SCC(=O)O)n2)c1C` the AC50 [5] was 2.85 µM (active).
In the case of `CCCCc1ccc2c(n1)[C@@H](c1ccc(OC)cc1C[C@H](C)C(=O)O)[C@H](C(=O)O)[C@H]2c1ccc2c(c1)OCO2`, the AC50 [6] is reported as 27.5 µM (active).
With `Nc1ccc(S(=O)(=O)c2ccc(N)cc2)cc1` the outcome [7] was “inactive”.
With `CC(C)(C)c1cc(O)c(C(C)(C)C)cc1O` the AC50 [8] was 3.63 µM (active) and the outcome [1] was “inactive”.
In the case of `Nc1nc(N)c2nc(CNc3ccc(C(=O)N[C@@H](CCC(=O)O)C(=O)O)cc3)cnc2n1`, the AC50 [4] is reported as 25 µM (active), the AC50 [9] is reported as 23.2 µM (active) and the outcome [10] is reported as “inactive”.
With `COCCOC[C@H](CC1(C(=O)NC2CCC(C(=O)O)CC2)CCCC1)C(=O)Oc1ccc2c(c1)CCC2` (some centres not stated) the AC50 [8] was 5.45 µM (active), the outcome [11] was “inactive” and the outcome [9] was “inactive”.
